TROY NFkB inh = blocks TROY-dependent signaling in reporter cells. inhibition, % at 10 µM. 360,000 compounds, 0.98% hits. Q293 LMP1-TROYcd NF-kB luciferase reporter, 4 h;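 active means compounds whose plate-normalised and pattern-corrected inhibition of the luciferase reporter signal at the single screening dose is 50% or more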
HIF-2a inh = inhibitors of HIF-2a; 360,000 compounds, 0.72% hits; inhibition, % at 18.8 µM; 786-0 RCC cells HIF-2a reporter, luciferase luminescence, overnight;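 active means inhibition of the luminescence signal of 40% or more relative to plate controls, in a single-dose primary screen at 18.75 µM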
KKLEB tox = CF airway cell cytotoxicity counter-screen; KKLEB CF airway cells viability, ATPlite luminescence, overnight; stronger effect = lower value; cells stimulated with P. aeruginosa culture filtrate; 360,000 compounds, 0.36% hits; AID 602141; activity change (cytotoxicity), % at 5 µM;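 active means corrected activity change at or below -50% at 5 µM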
Peg3 prom inh-1 = Peg3 promoter activity inhibition; HeLa PEG-Prom luciferase reporter, luminescence, overnight; 360,000 compounds, 1.7% hits; inhibition, % at 20 µM;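 active means inhibition of at least 50% at 20 µM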
TWEAK Fn14 block = TWEAK-Fn14 signaling inhibition; 360,000 compounds, 2% hits; TWEAK-stimulated Fn14 reporter cells, luciferase luminescence, 8 h; inhibition, % at 10 µM; in the data active means inhibition above about 50%
CF NFkB block = blocks PAF-induced NF-kB reporter in cystic fibrosis cells; AID 588850; 360,000 compounds, 0.86% hits; inhibition, % at 5 µM; KKLEB NF-kB-GFP reporter, GFP fluorescence overnight;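 active means at least 50% inhibition at 5 µM, scaled per plate between neutral and stimulator controls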;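 further: PAF is a Pseudomonas aeruginosa culture filtrate used as stimulus; plate controls were PAF-stimulated DMSO wells for no effect and unstimulated DMSO wells for full effect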
Peg3 prom inh-2 = Peg3 promoter inhibition confirmation | shares compounds with Peg3 prom inh-1 | HeLa PEG-Prom luciferase reporter, luminescence, overnight | inhibition, % at 20 µM | 1,300 compounds, 84% hits | AID 602417;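 active means at 20 µM dose, 40% or more inhibition averaged across four replicates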
An asterisk follows results filed as active; . = no result shown. Most compounds without a hit are left out; they make up all but 3.9% or so of the library.

SMILES | TROY NFkB inh | HIF-2a inh | KKLEB tox | Peg3 prom inh-1 | TWEAK Fn14 block | CF NFkB block | Peg3 prom inh-2
Cc1c(C)c2ccc(OCC(=O)Nc3ccccn3)c(C)c2oc1=O | 81.6* | 77.6* | -90.5* | 93.4* | 102.8* | 0.7 | 84.4*
OCCNCc1cc(Br)ccc1OCc1ccc(Cl)cc1Cl | -3.8 | 7.6 | -6.0 | 64.9* | 16.2 | -9.4 | 62.0*
CCOc1cc(CNc2ccc(N3CCOCC3)cc2)cc(Br)c1OCC | 24.1 | 26.2 | 3.1 | 14.8 | 18.0 | 3.9 | .
COC1=CC(=O)c2c(ccc3ncnc(N)c23)C1=O | 53.8* | 90.9* | -89.9* | 92.9* | 99.7* | 81.6* | 99.0*
COc1cc2c(cc1OC)C(Nn1cnnc1)=NC1(CCCC1)C2 | -7.9 | 6.9 | -6.0 | -3.0 | 7.1 | 12.8 | .
COc1ccc(NC(=O)Nc2nnc(CC(=O)Nc3ccccc3)s2)cc1 | 4.2 | 1.4 | -0.4 | -4.8 | -26.4 | 14.6 | .
CCOC(=O)N1CCN(C(=O)C2CCCN(S(=O)(=O)c3c(C)cc(C)cc3C)C2)CC1 (stereo unspecified) | -4.0 | 9.1 | 0.5 | 13.5 | 8.8 | 16.0 | .
Fc1ccc([C@@H]2CCNC[C@H]2COc2ccc3c(c2)OCO3)cc1 | -10.4 | -12.9 | -11.2 | 66.0* | -7.3 | 7.8 | 62.3*
c1ccc(CCNc2nc(-c3ccncc3)nc3ccccc23)cc1 | 34.2 | 17.3 | -24.6 | 56.2* | 29.9 | 8.6 | 69.3*
CCC(C)(C)c1ccc(Oc2cccc(C(=O)O)c2)cc1 | -43.4 | 24.7 | -5.3 | -208.6 | -18.7 | -12.2 | .
Fc1ccc(NC(=S)Nc2ccc(Br)cc2)cc1 | -26.3 | -91.3 | 3.8 | -22.4 | 4.7 | 0.3 | .
COc1ccccc1CNCC(O)Cn1c2ccccc2c2ccccc21 (stereo unspecified) | -3.5 | 23.3 | -17.6 | 110.8* | -25.4 | 25.2 | 97.4*
COc1ccc(CC(=O)N(Cc2ccccc2)c2ccccc2)cc1S(=O)(=O)N1CCOCC1 | 9.3 | 8.6 | -9.4 | 56.3* | 13.6 | -9.4 | 47.4*
CCNc1nc(SCC(=O)Nc2ccccc2)nc(N2CCOCC2)n1 | 12.1 | 1.8 | -15.4 | 23.3 | -3.2 | 24.5 | .
CCCCN(CC)CCNC(=O)c1nn(-c2ccc(OC)cc2)c(=O)c2c1c1ccccc1n2C | -7.1 | 15.4 | -1.6 | 18.7 | -7.0 | 6.9 | .
Cc1ccc(C)c(N2CCN(C(=O)C3CCCN(S(=O)(=O)c4c(C)[nH]c(=O)[nH]c4=O)C3)CC2)c1 (stereo unspecified) | -14.6 | 8.3 | -2.4 | -0.2 | -13.9 | 2.3 | .
CC1CCCN(c2ncnc3c2cnn3-c2ccc(Cl)cc2)C1 (stereo unspecified) | 88.6* | 82.2* | -64.1* | 72.8* | 103.7* | -60.4 | 85.7*
C=CCn1c(COc2ccccc2)nnc1SC(C)C(=O)N/N=C/c1cc(Cl)ccc1O (stereo unspecified) | 43.0 | 11.2 | -6.2 | 60.5* | -13.9 | 2.7 | 71.1*
O=C1/C(=C/c2ccc([N+](=O)[O-])cc2)C=C(c2ccccc2)N1c1ccccc1 | -23.3 | -57.0 | -1.7 | 15.3 | -0.8 | -18.3 | .
COc1cccc(C(=O)N2CCN(c3nc4cc(C)cc(C)c4cc3C#N)CC2)c1 | -1.1 | -6.4 | -2.6 | 15.7 | -4.4 | -16.1 | .
COc1ccc(C)cc1Nc1n[n+](C)c(-c2c3ccccc3cc3ccccc23)s1 | -8.0 | -24.8 | 1.6 | -6.4 | -22.5 | 5.1 | .
CC(C)Cc1ccc(S(=O)(=O)N2CCOCC2)cc1 | -11.6 | 0.8 | -5.3 | 5.9 | -9.2 | 17.0 | .
COc1ccc2[nH]c(=O)c(CN(CCO)S(=O)(=O)c3c(C)ccc4nsnc34)cc2c1 | 14.3 | 22.5 | 0.3 | -3.7 | -16.6 | 17.2 | .
O=C(CCc1nnc(Cc2cccc(C(F)(F)F)c2)o1)NC1CC1 | 3.8 | -16.6 | -0.2 | -20.5 | -5.3 | 2.4 | .
O=S(=O)(/N=C(/Sc1ccccc1)c1ccccc1)c1ccccc1 | -8.4 | 22.4 | -4.7 | 59.8* | 9.1 | -6.2 | 75.4*
SMILES | TROY NFkB inh | HIF-2a inh | KKLEB tox | Peg3 prom inh-1 | TWEAK Fn14 block | CF NFkB block | Peg3 prom inh-2
Cc1cccc(NC(=O)c2oc3ccc(S(=O)(=O)N4CCOCC4)cc3c2C)c1C | 22.5 | 1.0 | -2.7 | 53.8* | 27.4 | 2.0 | 55.7*
Cc1ccc(Cl)cc1Nc1nc(-c2sc(NC(=O)c3ccco3)nc2C)cs1 | 9.7 | 8.1 | -12.6 | 90.3* | 17.8 | -28.0 | 87.6*
O=C(Cc1ccc(Cl)cc1)NN1C(=O)c2ccccc2C1=O | 6.8 | 23.7 | 6.1 | 8.7 | -2.2 | 5.3 | .
COc1ccc(CC(N)c2csc(NC(=O)Nc3cc(OC)ccc3OC)n2)cc1 (stereo unspecified) | 8.3 | 0.8 | 4.7 | 93.7* | -10.0 | -12.9 | 95.5*
O=C1CCC(OCc2ccccc2)CCN1[C@H](CSc1ccccc1)Cc1ccccc1 (stereo partly specified) | -2.7 | -14.8 | . | . | 20.4 | . | .
CN(C)c1ccc(/C=C/c2nc3ccccc3s2)cc1 | 65.2* | 61.6* | -83.1* | 102.1* | 105.4* | -31.1 | 66.6*
CCn1c2c(c3cc(OCC(C)C)ccc31)CCCC2=O | 11.8 | 10.3 | -3.5 | 8.8 | -15.9 | 12.5 | .
O=C(Oc1c(CN2CCOCC2)cc(Cl)c2cccnc12)c1ccccc1Cl | 7.5 | 5.1 | 11.5 | 50.2* | 7.4 | 23.4 | 43.3*
Cc1ccc2cc3c(N)c4c(C)ccc(C)c4nc3nc2c1 | -26.8 | -14.4 | -12.5 | 103.1* | -9.4 | -82.1 | 97.2*
O=C(C[C@H]1C[C@H](C(=O)N2CCOCC2)[C@@]2(CCC3CCCC3)c3[nH]c4ccc(Cl)cc4c3CCN2C1=O)NCCN1CCOCC1 | -10.5 | -16.8 | 0.3 | 50.1* | 1.3 | 15.7 | 7.8
O=[N+]([O-])c1ccc(N2CCN(c3ccc([N+](=O)[O-])cc3CO)CC2)c(CO)c1 | 33.0 | 37.3 | 1.6 | 31.7 | 22.1 | 0.1 | .
COC(=O)c1sccc1NC(=O)c1sccc1C | 0.2 | -11.5 | -15.6 | -5.5 | 8.2 | -11.7 | .
Cc1cc(CSc2ccccc2)ccc1NC(=O)c1ccc(Br)cc1 | -8.7 | 7.3 | 11.0 | 53.9* | 4.9 | -11.0 | 22.7
CC(=O)N[C@H](Cc1c[nH]c2ccccc12)C(=O)O | 9.5 | 6.5 | -4.3 | -7.2 | -7.4 | -5.3 | .
O=C(COc1ccc(Cl)cc1Cl)NC(=O)NC1CCCC1 | -28.9 | -346.8 | -19.0 | -482.6 | -53.1 | 23.6 | .
CN(C)c1ccc(-c2nc3ccccn3c2/N=C/c2ccc(Br)cc2)cc1 | 22.1 | 35.9 | -9.4 | 54.1* | 65.4* | -7.5 | 40.9*
CCN(CC)S(=O)(=O)c1cccc(C(=O)N/N=C(\C)c2ccc(O)cc2O)c1 | 7.1 | 13.2 | -20.1 | 52.4* | -0.2 | 22.0 | 65.2*
C[C@@H](NCCCn1cnc2c(OCc3ccccc3)ncnc21)c1cccc2ccccc12 | -2.9 | -22.7 | -18.9 | 91.9* | -9.7 | 17.1 | 86.2*
CSc1ccc(CN(C)C(=O)C(Cc2ccccc2)NC(=O)c2ccccc2)cc1 (stereo unspecified) | 16.3 | 14.9 | -12.3 | 65.7* | 28.1 | 16.3 | 61.7*
